High-throughput results from PubChem.
The list is not random: actives were taken first. Their share in the collection is about 19%.
TDP1 cell noCPT: qHTS for Inhibitors of human tyrosyl-DNA phosphodiesterase 1 (TDP1): qHTS in cells in absence of CPT | DT40 Tdp1-/- hTDP1 cells, no CPT, ATP luminescence, 48 h | 420,000 compounds, 15% hits | Potency, µM (top dose mostly 46.2 µM), most hits filed as inhibitors | AID 686978, 2013; also: nearly all actives have a fitted effect of over 55% in size
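Seeded 400 DT40-hTDP1 cells/well (vehicle DMSO, no 20 nM CPT); pinned compounds; ≥48 hr at 37 °C; CellTiter-Glo luminescence as viability measure.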
HT1080 IDH1KD tx: toxicity to HT-1080 IDH1 knockdown cells (counter line). HT-1080 IDH1 knockdown viability, ATP luminescence, 48 h. Potency, µM (doses to about 46.1 µM), most hits filed as cytotoxic. 360,000 compounds, 2% hits
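Assay cells: HT-1080 with IDH1 knockdown, 750 per well, RPMI/5% FBS. Exposure: 48 h at 37 °C following 2 h pre-incubation. Read: CellTiter-Glo luminescence; fitted concentration-response, curve class assigned.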
DT40 TDP1 CPT: DT40-hTDP1 cell growth loss with CPT | chicken DT40 Tdp1-/-;hTDP1 cells + 20 nM CPT, ATP luminescence, 48 h | Potency, µM (highest dose often 46.2 µM), usual class: inhibitors | 420,000 compounds, 12% hits; also: nearly all actives have a fitted effect of over 55% in size
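Chicken DT40 Tdp1-/- cells complemented with human TDP1, 400 cells/well, exposed to compounds plus 20 nM camptothecin for at least 48 h at 37 C; viability read as ATP content by CellTiter-Glo luminescence.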
IL-1B inflam inh: inflammasome signaling inhibition, IL-1 beta readout | AID 743279 | activity change, % at 57.5 µM | THP-1 LPS/ATP IL-1B secretion, AlphaLISA, 16 h; active compounds read low | 360,000 compounds, 4.7% hits; in the data active = activity change below about -50%; inconclusive = mostly about -30% to -49%
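THP-1 cells pretreated 1 hr with compounds (up to 57.5 uM final), then stimulated with LPS (250 ng/mL final) plus ATP (1.25 mM final); secreted IL-1B measured by AlphaLISA after 16 hr, decreased signal indicating inhibition.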
HT1080-NT tox: kills 2HG-producing HT-1080-NT fibrosarcoma cells; HT-1080-NT fibrosarcoma viability, CellTiter-Glo ATP luminescence, 48 h; Potency, µM (series often up to 46.1 µM), hits mostly cytotoxic; 360,000 compounds, 1.6% hits; AID 686970;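 also: NT is the 2HG producing partner of a matched IDH1 knockdown line; nearly all actives have a fitted effect of over 55% in size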
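Viability by CellTiter-Glo luminescence after 48 h compound exposure at 37C of HT-1080-NT cells (750/well, RPMI, 5% FBS). % activity scaled between DMSO wells and medium-only wells, then curve-fitted and categorized by curve class.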
Each line names hits and unclear results; the compound was inactive in the other large screens. Unless noted, calls follow the shape of the dose curve; as a rule, active = well fitted curve in the direction sought with a large enough effect; inconclusive = small, poorly fitted or top-dose-only effect, or another doubt; inactive = no such curve, though single readings can be large; an effect the other way counts as inactive or inconclusive.

CCC(=O)c1ccc(N2CCN(C(=O)c3cccc(F)c3)CC2)c(F)c1	TDP1 cell noCPT 13µM, DT40 TDP1 CPT inconclusive
CCCC(=O)c1ccc(N2CCN(S(=O)(=O)c3ccc(C)cc3)CC2)c(F)c1	TDP1 cell noCPT 7.1µM, DT40 TDP1 CPT inconclusive
Nc1nc(=S)c2ncn(C3CCCC3)c2[nH]1	none
Cc1ccc(S(=O)(=O)NN=CC2(c3ccccc3)CC2)cc1	none
O=C(CSc1nc(=O)[nH]c2c1CCC2)NCc1ccc(Cl)cc1	none (no result: HT1080 IDH1KD tx, IL-1B inflam inh, HT1080-NT tox)
C=CCN1C(=O)c2cccc3c(N4CCCCC4)ccc(c23)C1=O	TDP1 cell noCPT inconclusive, DT40 TDP1 CPT inconclusive
CC1(c2ccc3c(c2)OCCO3)NC(=O)N(CC(=O)Nc2ccccc2)C1=O (stereo not drawn)	none
COc1ccc(CCNC(=O)CSC2=Nc3ccccc3C3=NC(CCC(=O)NCc4ccccc4)C(=O)N23)cc1OC (stereo not drawn)	none (no result: HT1080 IDH1KD tx, IL-1B inflam inh, HT1080-NT tox)
N#C/C(C(=O)N1CCCCC1)=C1\Nc2ccccc2S1	TDP1 cell noCPT inconclusive
COc1ccc(NC(=O)COc2ccc3c(C)cc(=O)oc3c2)cc1S(=O)(=O)N1CCCCC1	TDP1 cell noCPT inconclusive, DT40 TDP1 CPT inconclusive
NC(=O)c1ccc(NC(=O)COC(=O)c2ccc(Br)c(S(=O)(=O)N3CCOCC3)c2)cc1	IL-1B inflam inh -60
Cc1ccc(OCC(=O)N(Cc2ccc(N(C)C)cc2)CC2CCCO2)cc1C (stereo not drawn)	TDP1 cell noCPT 14.6µM, DT40 TDP1 CPT 14.6µM (no result: HT1080 IDH1KD tx, IL-1B inflam inh, HT1080-NT tox)
O=C(C[C@H]1C(=O)N(c2ccccc2)C[C@@H]1Cc1ccccc1)Nc1ccc(Br)cc1	TDP1 cell noCPT 9.2µM, DT40 TDP1 CPT 13µM
CC(C)OC(=O)c1c(NC(=O)c2ccco2)sc2c1CCCCC2	TDP1 cell noCPT inconclusive, HT1080 IDH1KD tx inconclusive
CN1c2ccccc2C(C)(C)C12CC(c1cccc(S(=O)(=O)N3CCCC3)c1)=NO2 (stereo not drawn)	TDP1 cell noCPT 16µM, DT40 TDP1 CPT inconclusive
COc1ccc(CNC(=O)c2cc(-c3cccc(Cl)c3)on2)cc1	DT40 TDP1 CPT inconclusive (no result: HT1080 IDH1KD tx, IL-1B inflam inh, HT1080-NT tox)
CC1(C(=O)NCCc2ccccc2)Cc2c(-c3ccc(C(N)=O)cc3)ccnc2O1 (stereo not drawn)	TDP1 cell noCPT inconclusive, DT40 TDP1 CPT 16µM
CC1CCCCN1CCCNc1ccc(C(CC(N)=O)NC(=O)Cc2cccc3ccccc23)cc1[N+](=O)[O-] (stereo not drawn)	none
Cc1noc(C)c1NC(=O)N(C)C[C@H]1Oc2ccc(NC(=O)Nc3ccc(C(F)(F)F)cc3)cc2C(=O)N([C@H](C)CO)C[C@@H]1C	none
CCOCc1cc(CN2CCN(c3ccccc3OC)CC2)c(O)c2ncccc12	TDP1 cell noCPT 5.2µM, DT40 TDP1 CPT 5.2µM (no result: HT1080 IDH1KD tx, IL-1B inflam inh, HT1080-NT tox)
CCOC(=O)C(=CNc1ccc(OC)cc1[N+](=O)[O-])C(=O)OCC	TDP1 cell noCPT 12µM, DT40 TDP1 CPT 16µM
CN(C)c1ccc(CNC(=O)c2sc3ncccc3c2-n2cccc2)cc1	TDP1 cell noCPT 20.6µM, DT40 TDP1 CPT 16.4µM (no result: HT1080 IDH1KD tx, IL-1B inflam inh, HT1080-NT tox)
C/C(=N\NC(=O)Cn1c(C)nc2ccccc21)c1cccs1	TDP1 cell noCPT 21µM, DT40 TDP1 CPT 15µM, HT1080-NT tox inconclusive
CN(C)S(=O)(=O)c1ccc(C(=O)Nc2nnc(-c3ccco3)o2)cc1	TDP1 cell noCPT inconclusive, DT40 TDP1 CPT 20.6µM
CC(=O)Nc1cccc(-c2ccnc3c2CC(C)(C(=O)NCc2ccc(F)c(F)c2)O3)c1 (stereo not drawn)	TDP1 cell noCPT 3.7µM, HT1080 IDH1KD tx inconclusive, DT40 TDP1 CPT 3.7µM, HT1080-NT tox inconclusive
CCOc1ccc(CN2CCN(Cc3[nH]c4ccccc4c3C)CC2CCO)cc1 (stereo not drawn)	TDP1 cell noCPT inconclusive, DT40 TDP1 CPT inconclusive, IL-1B inflam inh -74
CCCC[P+](CCCC)(CCCC)Cc1ccc(NC(=O)[C@@H](Cc2ccc3ccccc3c2)NC(=NC2CCCCC2)NC2CCCCC2)cc1	TDP1 cell noCPT 16.8µM, DT40 TDP1 CPT 13.3µM (no result: HT1080 IDH1KD tx, IL-1B inflam inh, HT1080-NT tox)
CCCNC(=O)C1(C)CCCN(Cc2cccn2C)C1 (stereo not drawn)	none
CCOC(=O)c1c(NC(=O)/C=C/c2ccccc2)sc2c1CCCC2	none (no result: HT1080 IDH1KD tx, IL-1B inflam inh, HT1080-NT tox)
CC(=O)NC(Cc1c(F)c(F)c(F)c(F)c1F)C(=O)NCC(N)C(=O)c1ccccc1 (stereo not drawn)	TDP1 cell noCPT 20µM, DT40 TDP1 CPT inconclusive (no result: IL-1B inflam inh)
Cc1ccc(C(=O)NC(C)c2ccc(C)c(C)c2)s1 (stereo not drawn)	TDP1 cell noCPT inconclusive, DT40 TDP1 CPT inconclusive
CC(C)COC(=O)C(C#N)c1nc2ccccc2nc1N1CCN(Cc2ccccc2)CC1 (stereo not drawn)	TDP1 cell noCPT inconclusive, DT40 TDP1 CPT inconclusive
C[C@@H](C[C@@H](O)[C@H](O)C(C)(C)O)[C@@H]1CC[C@]2(C)C3=CC[C@H]4C(C)(C)C(=O)CC[C@]4(C)[C@H]3CC[C@@]12C	TDP1 cell noCPT 6.51µM, DT40 TDP1 CPT 7.31µM, IL-1B inflam inh -53.2
CCCCc1nc(NCCNC(=O)c2ccccc2)c(C#N)c2c1CSC(C)(C)C2	TDP1 cell noCPT 13µM, HT1080 IDH1KD tx inconclusive, DT40 TDP1 CPT 23µM, HT1080-NT tox inconclusive
